Assay outcomes: PubChem BioAssay, NMMLSC
BoNT A protease – BoNT/A light chain protease inhibitors, primary screen, biochemical, flow cytometry, MLPCN library; multiplex microsphere protease substrate cleavage; inhibition, % at 10 µM; actives 0.17% (n = 360,000); AID 588499, 2011
Anthrax LF inh2 – Bacillus anthracis LF protease inhibitors, primary screen, biochemical, multiplex microsphere, MLPCN library | Lethal factor (Bacillus anthracis), P15917 | multiplex microsphere protease cleavage assay | inhibition, % at 10 µM | actives 0.12% (n = 360,000) | AID 588501, 2011
Target sequence (P15917 whole entry, looked up): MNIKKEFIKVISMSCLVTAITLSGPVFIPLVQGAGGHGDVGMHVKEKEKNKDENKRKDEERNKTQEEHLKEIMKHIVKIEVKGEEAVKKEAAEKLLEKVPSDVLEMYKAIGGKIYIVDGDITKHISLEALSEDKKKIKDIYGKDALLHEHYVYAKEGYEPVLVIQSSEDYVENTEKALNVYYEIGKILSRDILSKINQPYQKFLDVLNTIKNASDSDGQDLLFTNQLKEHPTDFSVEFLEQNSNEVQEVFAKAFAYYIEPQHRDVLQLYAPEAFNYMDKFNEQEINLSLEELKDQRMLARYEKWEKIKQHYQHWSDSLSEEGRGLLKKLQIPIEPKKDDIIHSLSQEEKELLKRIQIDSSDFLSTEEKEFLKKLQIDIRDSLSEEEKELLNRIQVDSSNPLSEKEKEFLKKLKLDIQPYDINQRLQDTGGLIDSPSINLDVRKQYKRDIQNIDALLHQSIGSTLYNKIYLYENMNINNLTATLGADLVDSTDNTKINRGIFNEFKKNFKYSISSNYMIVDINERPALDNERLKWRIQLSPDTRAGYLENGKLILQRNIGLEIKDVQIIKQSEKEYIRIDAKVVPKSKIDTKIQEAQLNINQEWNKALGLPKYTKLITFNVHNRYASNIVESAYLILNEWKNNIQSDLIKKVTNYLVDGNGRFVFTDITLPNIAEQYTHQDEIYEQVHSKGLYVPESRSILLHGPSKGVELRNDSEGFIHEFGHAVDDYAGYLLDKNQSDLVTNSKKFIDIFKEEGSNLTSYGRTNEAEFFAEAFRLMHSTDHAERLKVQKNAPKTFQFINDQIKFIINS
BoNT F protease – BoNT/F light chain protease inhibitors, primary screen, biochemical, flow cytometry, MLPCN library; Botulinum neurotoxin type F light chain protease (Clostridium botulinum); actives 0.22% (n = 360,000); Multiplex microsphere protease cleavage assay; inhibition, % at 10 µM; in the data active means inhibition above about 35%, passing the limit was not always enough; inconclusive means no clear call, values can overlap the other calls
Autofluor counter – counter-screen for toxin protease inhibitors: compound fluorescence. compound autofluorescence counterscreen, microsphere flow cytometry; active compounds read high. fluorescence intensity (test concentration not listed). actives 3.1% (n = 360,000); in the data active means fluorescence intensity above about 16000; inconclusive means no clear call, values can overlap the other calls
Hits are given with their value; i = inactive; ? = inconclusive; ! = a repeat was not active. In the library only some 3.5% were active in any assay of this set; here they are far more common. Unless noted, no stated cut-off is given here; in the data, active means inhibition above about 30%; inconclusive means no clear call, values can overlap the other calls; inactive means below that.

SMILES	BoNT A protease	Anthrax LF inh2	BoNT F protease	Autofluor counter
COc1ccccc1NC(=O)CN1CCC(c2nc3ccc(C)cc3[nH]2)CC1	i	i	i	i
COc1ccccc1NC(=O)COC(=O)/C=C/c1ccc(OC)c(OC)c1	i	i	i	i
O=C(NC1CCCC1)C1CCCN(S(=O)(=O)c2ccc(-n3cnnn3)cc2)C1 (configuration not stated)	i	i	i	i
c1ccc(Nc2ccccc2Nc2ccccn2)nc1	i	i	i	20926
COc1ccc(N2CCN(C(=O)CN(C3CCCCC3)S(C)(=O)=O)CC2)cc1	i	i	i	i
CCNC(=O)C1(C)CCN(C(=O)c2ccccc2OC)C1 (configuration not stated)	i	i	i	i
Cc1ccc(N2C(=O)C3C4C=CC(C4)C3C2=O)cc1C (configuration not stated)	i	i	i	22226
O=C(Nc1ccc(F)cc1)c1ccc(-n2ccnc2)nc1	i	i	i	22409
CCN(C(=O)COc1ccc(F)cc1Br)c1c(N)n(Cc2ccccc2)c(=O)[nH]c1=O	i	i	i	i
O=C(OCCN1C(=O)c2cccc3c(N4CCOCC4)ccc(c23)C1=O)c1ccc(Cl)cc1	34.4	i	i	i
COCCCNC(=O)Cc1ccc(S(=O)(=O)N2CCOCC2)s1	i	i	i	i
CCCCOc1ccc(/C=C/C(=O)NCCc2nc3ccccc3[nH]2)cc1	i	i	i	21858
CCc1nc(CN(C)C(=O)C2CCC(=O)N(Cc3cccc(F)c3)C2)no1 (configuration not stated)	i	i	i	i
Cc1cc(C)nc(SCC(=O)NC2=NN=C(c3ccc(Br)cc3)CS2)n1	?	i	i	24625
Cc1nn(C(C)C(=O)N/N=C/c2ccc(N(C)C)cc2)c(C)c1[N+](=O)[O-] (configuration not stated)	i	i	?	i
CCCN(CC1CCCO1)C(=O)CCc1nnc(CCc2ccc(OC)cc2)o1 (configuration not stated)	i	i	i	i
N#CCC1c2ccccc2CCN1C(=O)Nc1cccc(C(F)(F)F)c1 (configuration not stated)	i	i	i	i
Cn1cccc1/C=N/NC(=O)CSc1nc2ccccc2n1C	i	i	?	i
Cn1c(SCC(=O)N2CCCc3ccccc32)nnc1-c1cccs1	i	i	i	23321
O=C(Oc1cccnc1)c1cc(S(=O)(=O)N2CCCCC2)ccc1Cl	i	i	i	21012
Cn1c(=O)c2c(ncn2CC(O)CO)n(C)c1=O (configuration not stated)	i	i	i	i
O=C1c2ccccc2C(=O)N1Cc1nc(-c2ccccc2)no1	i	i	i	21600
CCOc1cc(-c2cc(-c3ccc(C)cc3)nc(N)c2C#N)ccc1O	i	i	i	i
O=C(c1ccccc1F)c1cn(Cc2ccccc2)c2ccccc12	i	i	i	22262
O=C(CN1C(=O)NC2(CCCC2)C1=O)N1CCN(C(=O)c2ccco2)CC1	i	i	i	19470
SMILES	BoNT A protease	Anthrax LF inh2	BoNT F protease	Autofluor counter
COc1ccc(S(=O)(=O)Cc2ccc(C(=O)NCCCN(C)c3ccccc3)o2)cc1	?	i	i	22186
O=C(NC1CCN(Cc2ccccc2)CC1)c1ccc(S(=O)(=O)NCc2ccco2)cc1	i	i	i	i
CCN(CC)C(=O)CSc1nc2ncccc2[nH]1	?	i	i	24215
Cc1ccc(C2/C(=C(/O)c3cnn(-c4ccccc4)c3C)C(=O)C(=O)N2CCN2CCOCC2)o1 (configuration not stated)	i	i	i	i
COc1ccc(CNC(=O)/C=C/[C@H]2O[C@@H](n3ccc(=O)[nH]c3=O)[C@H](O)[C@@H]2O)cc1	i	i	i	i
Cc1ccc(-n2nnnc2SCC(=O)Nc2cc(C)on2)c(C)c1	i	i	i	i
O=C(OCC#CCSc1nnc(-c2ccccc2)o1)c1cccs1	i	i	i	17034
O=C(NCCCN1CCCC1)c1[nH]c(C(F)(F)F)nc1-c1ccccc1	i	i	i	i
CCOC(=O)c1ccc(S(=O)(=O)N2CCN(CC3CC=CCC3)CC2)cc1 (configuration not stated)	?	i	i	17091
Cc1ccc(S(=O)(=O)N2CCN(CCOc3cccc(C)c3)CC2)cc1	i	i	?	i
Cc1[nH]c2ccc(C(=O)NCCCN(C)C3CCCCC3)cc2c1C	i	i	i	i
CC1CN(S(=O)(=O)c2ccc(Cl)c(C(F)(F)F)c2)CC(C)O1 (configuration not stated)	?	i	i	16300
COCCN1CCC(CO)C1 (configuration not stated)	i	i	i	i
O=C(c1ccccc1F)c1cn(Cc2ccc(F)cc2)c2ccccc12	i	i	i	i
O=C(CN1CCC(c2nc3ccccc3[nH]2)CC1)Nc1ccc2c(c1)OCO2	i	i	i	21412
CCOC(=O)c1c(C)[nH]c(C)c1C(=O)COC(=O)c1nn(CC)c(=O)c2ccccc12	i	i	i	i
O=C(NCCCNC(=O)c1ccc(-c2cc(Cl)ccc2Cl)o1)c1cnccn1	i	i	i	i
Cc1ccc(C2=N/C(=C\c3ccc(F)cc3)C(=O)N2)cc1	i	i	i	i
COc1ccc([C@H]2CC(=O)C=C(c3c(C)cc(C)cc3C)C2)cc1	i	i	i	i
CC(Oc1ccccc1F)C(=O)NNC(=O)Cc1ccc(S(=O)(=O)N2CCOCC2)s1 (configuration not stated)	100	109	86	i
COc1cc(/C=N/N2CCN(c3ccccc3OC)CC2)ccc1OC(C)=O	i	42	?	i
CCn1c(SCC(=O)N2CCC(C)CC2)nc2c1c(=O)n(C)c(=O)n2C	i	i	i	i
CC(C)(C)OC(=O)C[C@H]1C/C=C\C[C@H](CC(=O)N[C@H](CO)Cc2ccccc2)C(=O)N2CCC[C@H]2COC1=O	i	i	i	i
COc1ccc(NS(=O)(=O)c2cccc(C(=O)NN=Cc3cc(Br)c(O)c(Br)c3)c2)cc1	i	i	i	i
O=C1C2CC=C(Cl)CC2C(=O)N1c1ncn[nH]1 (configuration not stated)	i	i	i	i
SMILES	BoNT A protease	Anthrax LF inh2	BoNT F protease	Autofluor counter
COc1ccccc1C/C(N)=N/OC(=O)COc1ccccc1C	i	i	i	i
COc1ccc(CNC(=O)CN(Cc2ccccc2)S(=O)(=O)c2ccc(Cl)cc2)cc1	i	i	i	22889
c1ccc(CNc2ncnc3ccccc23)cc1	i	i	i	20097!
Cc1ccsc1C1C2=C(CCCC2=O)Nc2ncnn21 (configuration not stated)	i	i	i	22735
Clc1ccc2nc(-c3ccccc3)c(CN3CCOCC3)n2c1	i	i	i	23584
O=C(NCCc1ccccn1)C1CCCN1S(=O)(=O)c1ccc(Cl)cc1 (configuration not stated)	i	i	i	i
CCOC(=O)c1cnc(-n2nc(C)cc2C)nc1NC(C)c1ccccc1 (configuration not stated)	i	i	i	16140
Cc1cccc(OCc2n[nH]c(=S)o2)c1	i	i	i	24801
O=C(Oc1cccnc1)c1cc(S(=O)(=O)N2CCOCC2)ccc1Cl	i	i	i	i
